For 13 molecules, growth results are on record in PubChem BioAssay (NCI).

About 83,000 compounds went through this panel and 20% of them were active in at least one assay; those are over-represented in the sample as a whole.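 Cells were grown in 96-well plates and exposed to the test compound at a single concentration for 48 hours; results are reported as percent growth, with values below 10 considered active.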 The source made the active and inactive calls.

The test system of the experiment is ACHN renal. Nature of the experiment: NCI-60 one-dose screen, 48 h (100 = growth as untreated, 0 = no growth, -100 = all killed). The conditions noted are these: 10 µM unless noted.
On to `Clc1ccc([I+]c2ccc(Cl)cc2Cl)c(Cl)c1`, for which the growth is 29.6% (inactive).

On to `Cc1ccc(C2=NN(c3ccc(S(N)(=O)=O)cc3)C(c3cn(-c4ccccc4)nc3-c3ccccc3)C2)cc1` (stereo not drawn), for which the growth is 93% (inactive).

In the case of `N#CC1=C(N)OC2=C(C(=O)CCC2)C1c1ccco1` (stereo not drawn), the growth is 104% (inactive).

As to `COC1=CC(c2ccc[nH]2)=N/C1=C\c1[nH]c(C)c(C(=O)CCCCC(=O)Oc2ccc3c(c2)CCC2C3CC[C@]3(C)[C@@H](O)CC[C@@H]23)c1C` (stereo partly drawn), the growth is 62.9% (inactive).

On to `COc1ccc(NC(=O)CSc2nc3ccccc3c(=O)n2Cc2cc(OC)c(OC)c(OC)c2)cc1`, for which the growth is 80.6% (inactive).

`Nc1c(C(=O)Nc2c(Cl)cccc2Cl)sc2nc3c(cc12)CCCCC3`: the growth was 58.5% (inactive).

Turning to `O=C(CN1CCN(c2cc3c(cc2F)c(=O)c(C(=O)O)cn3C2CC2)CC1)Nc1ccc(C(=O)/C=C/c2ccccc2)cc1`, the growth was 40.1% (inactive).

As for `COc1cc(/C=C/C(=O)c2ccc(NC(=O)CN3CCN(c4cc5c(cc4F)c(=O)c(C(=O)O)cn5C4CC4)CC3)cc2)cc(OC)c1OC`, the growth is 10.8% (inactive).

In the case of `NC(=O)c1c(NC(=O)c2ccc(OCC3CCCO3)cc2)sc2c1CCCC2` (stereo not drawn), the growth is 106% (inactive).

In the case of `COc1ccc(/C=C/C(=O)OCC(=O)NNC(=O)c2ccccc2)cc1OC`, the growth is 90.2% (inactive).

With `Cc1sc(N=Nc2ccc(N(C)C)cc2)[n+]([O-])c1C`, the growth is 104% (inactive).

`O=C(/C=C/c1ccccc1)n1c(-c2ccc(Cl)cc2)nc2ccccc21`: the growth was -49.9% (active).

With `COC(=O)[C@H]1[C@H](OC)[C@@H](OC(=O)/C=C/c2ccncc2)CC2CN3CCc4c([nH]c5cc(OC)ccc45)[C@@H]3C[C@@H]21` (stereo partly drawn), the growth was 63% (inactive).
